Source: PubChem
proKLK7 act = proKLK7 zymogen activators, primary screen, biochemical, fluorescence intensity; Kallikrein-7 (Homo sapiens), P49862; activation, % at 7 µM; AID 652039, 2013; actives 0.9% (n = 370,000); purified proKLK7, EDANS-DABCYL substrate fluorescence; 100% is mature enzyme control, 0% vehicle;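 active means activation above the mean of all tested compounds plus 3 SD, computed per campaign excluding outliers beyond control limits, cut at about 13% in these data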
ADAM17 inh = ADAM17 inhibitors, primary screen, biochemical, QFRET; Disintegrin and metalloproteinase domain-containing protein 17 (Homo sapiens), P78536; recombinant ADAM17, EDANS/DABCYL FRET peptide cleavage; inhibition, % at 6.95 µM; actives 0.83% (n = 370,000); AID 720648, 2013;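 active means inhibition above the mean of compounds lying between control limits plus 3 SD, set per campaign, cut at about 8.5% in these data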;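 further: 0% = DMSO-only wells as the low control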
PLC-gamma1 inh = PLC-gamma1 enzyme inhibitors, primary screen, biochemical, fluorescence, purified enzyme; 1-phosphatidylinositol 4,5-bisphosphate phosphodiesterase gamma-1 (Homo sapiens), P19174; fluorogenic substrate; inhibition, % at 12.2 µM; actives 0.84% (n = 370,000); AID 720700, 2013; in the data active means inhibition above about 9.5%
PLC-beta3 inh = human PLC-beta3 inhibitors, primary screen, biochemical, fluorescence; 1-phosphatidylinositol 4,5-bisphosphate phosphodiesterase beta-3 (Homo sapiens), Q01970; Purified PLC-beta3, fluorogenic substrate; inhibition, % at 12.2 µM; actives 0.18% (n = 370,000); AID 720704, 2013; in the data active means inhibition above about 11%;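 further: 0% = median of compound wells on plate and 100% = full blocker control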
Target sequence (Q01970 whole entry, looked up): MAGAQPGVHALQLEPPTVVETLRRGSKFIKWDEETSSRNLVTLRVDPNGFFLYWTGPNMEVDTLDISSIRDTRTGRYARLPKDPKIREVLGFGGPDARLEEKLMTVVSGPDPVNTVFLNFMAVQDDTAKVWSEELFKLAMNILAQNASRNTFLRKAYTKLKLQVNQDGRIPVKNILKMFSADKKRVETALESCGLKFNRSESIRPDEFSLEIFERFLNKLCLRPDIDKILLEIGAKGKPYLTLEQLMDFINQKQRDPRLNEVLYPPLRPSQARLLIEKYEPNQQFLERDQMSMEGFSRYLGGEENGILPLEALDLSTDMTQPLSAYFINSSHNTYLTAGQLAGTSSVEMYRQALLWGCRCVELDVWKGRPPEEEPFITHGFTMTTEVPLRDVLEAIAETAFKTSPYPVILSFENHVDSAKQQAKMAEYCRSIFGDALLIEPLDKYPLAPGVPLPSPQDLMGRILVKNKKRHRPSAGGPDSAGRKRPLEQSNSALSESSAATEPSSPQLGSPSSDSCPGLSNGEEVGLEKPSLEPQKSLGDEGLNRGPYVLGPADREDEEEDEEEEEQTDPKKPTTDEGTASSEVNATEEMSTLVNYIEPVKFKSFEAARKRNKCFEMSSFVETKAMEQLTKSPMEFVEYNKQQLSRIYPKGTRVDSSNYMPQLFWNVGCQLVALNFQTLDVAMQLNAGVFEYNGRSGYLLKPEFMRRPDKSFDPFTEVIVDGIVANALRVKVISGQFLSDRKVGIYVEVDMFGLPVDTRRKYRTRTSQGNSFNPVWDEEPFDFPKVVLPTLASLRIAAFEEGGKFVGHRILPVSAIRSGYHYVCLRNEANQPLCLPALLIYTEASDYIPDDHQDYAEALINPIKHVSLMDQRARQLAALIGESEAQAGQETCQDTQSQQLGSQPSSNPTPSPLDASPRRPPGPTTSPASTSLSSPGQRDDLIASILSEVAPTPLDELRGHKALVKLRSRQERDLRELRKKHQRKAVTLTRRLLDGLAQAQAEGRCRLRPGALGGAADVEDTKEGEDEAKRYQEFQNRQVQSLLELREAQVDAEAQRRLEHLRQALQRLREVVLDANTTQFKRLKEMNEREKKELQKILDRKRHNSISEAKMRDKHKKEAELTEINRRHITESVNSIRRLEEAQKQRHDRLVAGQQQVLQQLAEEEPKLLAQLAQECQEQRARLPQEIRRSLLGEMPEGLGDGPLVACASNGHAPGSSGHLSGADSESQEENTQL
ADAM10 inh = human ADAM10 inhibitors, primary screen, biochemical, QFRET, HTS; recombinant ADAM10, EDANS/DABCYL FRET peptide cleavage, 3 h; AID 720582, 2013; actives 0.62% (n = 370,000); Disintegrin and metalloproteinase domain-containing protein 10 (Homo sapiens), O14672; inhibition, % at 7 µM;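 active means inhibition above a per-campaign cutoff equal to the mean of compounds falling between control-based bounds plus 3 SD, cut at about 20% in these data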;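 further: 0% = DMSO wells while the 100% control is not disclosed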
proKLK7 act conf = proKLK7 zymogen activators, confirmation, biochemical, fluorescence intensity, triplicate. purified proKLK7, EDANS-DABCYL substrate fluorescence; scaled: vehicle 0, mature enzyme 100. shares compounds with proKLK7 act. actives 68% (n = 3,200). activation, % at 7 µM;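 active means activation, as change over the incubation, above the mean of all tested compounds plus 3 SD, cut at about 13% in these data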
EDANS-DABCYL int = EDANS-DABCYL substrate optical interference, artefact control for kallikrein-7 zymogen activator project, biochemical, fluorescence intensity, high throughput. shares compounds with proKLK7 act. no enzyme, 4 h; solvent 0%, active enzyme control 100%. activation, % at 7 µM. actives 80% (n = 3,200). AID 686952, 2013;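 active means activation above the all-compound mean plus 3 SD, ignoring values outside control-based bounds, cut at about 4.8% in these data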;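 further: value is the 4 h activation minus the activation read at time zero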
EDANS interf = EDANS fluorescence interference in dose response, no enzyme; actives 20% (n = 250); EC50, µM; EDANS-DABCYL peptide fluorescence interference; AID 720493; shares compounds with proKLK7 act;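 active means compounds that raise the fluorescence signal in this interference counterscreen, with EC50 at or below 10 µM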;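 further: intact quenched peptide substrate alone read at 355 nm excitation and 520 nm emission; signal is fluorescence gain from T0 to T4 after four hours at room temperature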
Numbers without * were called inactive; i = inactive; . = not tested or not shown. This is a sample that favours compounds with a hit; in the whole collection about 2.9% have one here.

SMILES	proKLK7 act	ADAM17 inh	PLC-gamma1 inh	PLC-beta3 inh	ADAM10 inh	proKLK7 act conf	EDANS-DABCYL int	others
Cc1cccc(Cn2cc(CN3CC(N4CCN(CCOC(=O)c5cc6ccccc6o5)CC4)CS3(=O)=O)nn2)c1 (stereo not drawn)	0	-9	-2	-5	-13	.	.
CC(=O)N1CCC(c2c[nH]c3ccccc23)CC1	-1	2	2	0	0	.	.
COc1cccc2sc3cc(NCc4ccc(C)o4)ccc3c(=O)c12	43*	-218	i	i	i	38*	39*
COc1ccc(S(=O)CC(=O)Nc2ccccc2Cl)cc1 (stereo not drawn)	0	5	4	5	4	.	.
CC(C)(C)c1ccc(C#C[C@@H]2C=C[C@@H](O)[C@@H](COC(=O)NCc3ccccc3)O2)cc1	1	6	1	9	16	.	.
O=C(COCc1ccccc1)NC1CCCCN(Cc2cccc(Cl)c2)C1=O (stereo not drawn)	1	3	-1	1	6	.	.
Cc1cc(=O)oc2cc(OC(=O)CCN3C(=O)c4ccccc4C3=O)ccc12	58*	i	i	i	i	427*	404*
CCN(CC)CCN1C(=O)c2ccccc2NC1c1cc(OC)c(OC)c(OC)c1 (stereo not drawn)	99*	-452	i	i	i	14*	18*
COc1ccc(S(=O)(=O)N2CCCc3nc(-c4ccc(Br)cc4)ccc32)cc1	0	2	1	2	1	.	.
O=C(COc1ccccc1Cl)Nc1ccc(CN2CCCCC2)cc1	0	-6	-3	-134	0	.	.
O=C(CNC(=O)c1ccccc1)OC(C(=O)c1ccccc1)c1ccccc1 (stereo not drawn)	0	1	-1	1	1	.	.
Nc1ccc2nc(-c3ccccc3)[nH]c2c1	77*	i	i	i	i	61*	76*
CC(C)NC(=O)N[C@@H]1C[C@@H]2O[C@H](CO)CC[C@@H]2O[C@@H]1CCc1ccc(-c2ccccc2F)cc1	0	1	2	-1	2	.	.
CN1CCN(C(=O)c2cnn3c(C(F)(F)F)cc(-c4cccs4)nc23)CC1	19*	-53	-457	i	-203	29*	25*
CCOC(=O)/C(C#N)=C/c1c(N2CCN(Cc3ccc4c(c3)OCO4)CC2)nc2c(C)cccn2c1=O	0	-3	0	-10	-9	.	.
CCCc1cc(=O)[nH]c(SCC(=O)Nc2sccc2C#N)n1	0	-4	-2	-11	-1	.	.
COc1ccc(NC(=O)COc2ccc(/C=C/c3cccc[n+]3C)cc2OC)cc1	4	-6	-226	-295	-15	.	.
CCOC(=O)Cn1c(C(F)(F)F)nc2nc(Cl)c(Cl)nc21	34*	-394	-227	-312	i	8	7.1*
O=C(CN1CCC(NC(=O)Nc2ccc(Cl)cc2)CC1)Nc1ccc2c(c1)OCCO2	0	0	2	1	-1	.	.
N#Cc1c(=O)c2nc(NCc3ccccc3)ncc2n2ccccc12	19*	-103	i	i	-402	24*	26*
Cc1ccc2nc3nc(NCC4CCCO4)c(C(=O)NC4CCCC4)cc3c(=O)n2c1 (stereo not drawn)	24*	i	-436	-440	i	-3	-11
Oc1ccccc1-c1nc(NCc2ccco2)c2ccccc2n1	13*	-1	-104	-137	12	2	13*
COc1cc2sc(-c3ccc(S(C)(=O)=O)cc3)c(C(=O)NCc3ccc(C)o3)c2cc1OC	14*	-186	i	i	i	23*	31*
COc1ccc(Cl)cc1NC(=O)C/C(C)=N/NC(=O)c1ccccc1[N+](=O)[O-]	0	1	1	-7	-4	.	.
CCOC(=O)CCCCCC(=O)Nc1ccc2c(c1)CC(=O)N([C@H](C)CO)C[C@H](C)[C@H](CN(C)S(=O)(=O)c1ccc(OC)cc1)O2	-1	0	-1	4	14	.	.
SMILES	proKLK7 act	ADAM17 inh	PLC-gamma1 inh	PLC-beta3 inh	ADAM10 inh	proKLK7 act conf	EDANS-DABCYL int	others
CCCCn1c(=NC(=O)c2ccco2)c(C(=O)OCC)cc2c(=O)n3cccc(C)c3nc21	18*	i	-185	-227	i	2	-1
CCN1CC=C2C(C#N)=C(N)C(C#N)(C#N)C(CCc3ccccc3)C2C1 (stereo not drawn)	30*	-198	-347	-444	i	15*	16*
CC(C)[C@H](NC(=O)OCc1ccccc1)C(=O)OCc1cc(=O)oc2cc(O)ccc12	28*	-118	-370	i	-334	62*	60*
COC(=O)[C@]12C[C@H](CC(=O)NCc3cccc4ccccc34)C(=O)N(Cc3cccc4ccccc34)C1=C[C@H](C(C)(C)C)O[C@@H]2C	0	3	0	-1	8	.	.
O=C(CN1c2cccc3cccc(c23)S1(=O)=O)N1CCCCC1	15*	-80	-275	-392	-295	12	13*
CCCCN1C(=O)c2cccc3cc(O)cc(c23)C1=O	31*	-2	i	i	-3	48*	68*
CN1CCSc2ccc(C(=O)NCc3ccccc3F)cc21	29*	-380	i	i	i	31*	13*	EDANS interf=>70
Cn1c2ccccc2c(=O)c2ccc(F)cc21	13*	-439	-235	-337	i	50*	44*
CCc1nc2ccc(C(=O)NCCCN3CCCC3=O)cn2c1N(C)C(=O)Nc1ccccc1OC	1	0	-7	-5	-7	.	.
Cc1c(CCC(=O)O)c(=O)oc2cc(O)ccc12	40*	i	i	i	i	66*	79*
Cc1nc(C(=O)NNC(=O)Nc2ccccc2)cs1	16*	-4	0	0	-1	-1	-1
CCCOC(=O)Oc1ccc2c(=O)c(Oc3cc(C)cc(C)c3)coc2c1	43*	-188	i	i	i	77*	65*	EDANS interf=5*
Cc1cccn2c(=O)c3cc(C#N)c(=NC(=O)c4cccs4)n(CCCOC(C)C)c3nc12	7	-382	-112	-160	i	.	.
